Assay results taken from PubChem BioAssay AID493169 (National Center for Advancing Translational Sciences (NCATS), 2011).
Inconclusive results are not listed. Unmarked numbers belong to inactive results. Active and inactive are the calls of the source. Calls come from the whole dose curve; as a rule, active = well fitted inhibition curve with a large enough effect; inconclusive = small, poorly fitted or top-dose-only effect; inactive = flat fitted curve, though single readings scatter.

Test: CHOP2 Reporter Counterscreen Assay for Inhibitors of Ubiquitin-specific Protease USP2a;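 note: activated enterokinase alone at 50 pM in a cell-free format rather than USP2a or CHOP2; nearly all actives have a fitted effect of over 55% in size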
Conditions: purified enterokinase, fluorogenic substrate, 485/531 nm; series mostly up to 38.3 µM; activity change, negative = inhibition: at the top concentration
How it was run: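 Fluorescence (485/531 nm) read 10 min after adding 25nM reporter substrate to 50 pM activated EK preincubated 30 min RT with compound; Tris pH 8.0/CaCl2/CHAPS buffer. Data normalized to buffer-alone inhibition; concentration-response curves fitted.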
% is set by controls: 0 for no effect and ±100 for the full control effect; potency is the fitted concentration of half-maximal effect.

| Structure (SMILES) | activity change, negative = inhibition [%] | Potency |
| --- | --- | --- |
| Cc1ccc(S(=O)(=O)Nc2ccc(N3CCOCC3)cc2)cc1 | 1.6 | – |
| C=CCn1c(N)c(C(=O)NCc2cccnc2)sc1=S | 12.9 | – |
| CC1(C)CC(=O)C=C(NCc2cccs2)C1 | 2.48 | – |
| Cc1cnc(N)c2c(=O)oc3ccccc3c12 | 1.83 | – |
| COc1ccc(CC(=O)c2ccccc2C(=O)O)cc1 | 5.34 | – |
| Cc1cccn2c(=O)c3cc(C(=O)NCCN4CCOCC4)c(=N)n(CCN4CCOCC4)c3nc12 | -17.7 | – |
| Cc1[nH]c2ccccc2c1C(c1ccccn1)c1c(C)[nH]c2ccccc12 | -6.71 | – |
| O=c1oc2c(CN3CCCCC3)c(O)ccc2c2c1CCCCC2 | 1.4 | – |
| CCCCCCCC/C=C\CCCCCCCC(=O)NCCc1ccc(O)c(O)c1 | -8.38 | – |
| C=CCOc1cccc(C2C(C(=O)c3ccco3)=C(O)C(=O)N2CCN(CC)CC)c1 (stereo not given) | 2.38 | – |
| CC(C)C(=O)Nc1ccc(C(=O)N2CCCCCC2)cc1 | -0.838 | – |
| COc1ccc(C2CC(=O)N3CN(c4ccccc4F)CSC3=C2C#N)cc1OC (stereo not given) | -1.25 | – |
| N#Cc1c(Nc2ccc(Cl)cc2)s[nH]c1=O | -3.6 | – |
| Cc1ccc([C@H]2C(C(=O)O)=CC[C@@H](c3ccc(Cl)cc3)N2S(=O)(=O)c2ccc(C)cc2)cc1 | -10.9 | – |
| COc1ccc(NC(=O)CSc2ncccc2C(=O)OC(C)C)cc1OC | 1.72 | – |
| O=C(COc1ccccc1)NCCSc1ccccc1 | -0.789 | – |
| Cc1cc(C)c(NC(=O)C[N+](C)(C)CC(O)COc2cccc3ccccc23)c(C)c1 (stereo not given) | -4.33 | – |
| Cc1ccc(-c2c(C#N)c(N)nc3c2CCCCC3)o1 | 1.52 | – |
| O=C1S/C(=C\C=C\c2ccco2)C(=O)N1c1ccc(O)cc1 | – | 10 µM (active) |
| O=C(NNC(=O)c1cc2ccccc2cc1O)Nc1ccccc1F | 0.199 | – |

| Structure (SMILES) | activity change, negative = inhibition [%] | Potency |
| --- | --- | --- |
| CCOC(=O)c1ccc(NC(=O)C2=C(C)Nc3nc(CCCO)nn3C2c2cccc(C)c2)cc1 (stereo not given) | 5.85 | – |
| O=C(CSc1nnc(SCc2ccccc2)s1)N/N=C/c1c[nH]c2ccccc12 | -4.05 | – |
| COc1ccc(O)c(-c2cc(-c3ccc(F)cc3)n[nH]2)c1 | -5.03 | – |
| CCCCCCCCCC[N+](C)(C)CC/C=C1/c2ccccc2Sc2ccc(Cl)cc21 | – | 7.94 µM (active) |
| CCOc1ccc2nc(NC(=O)Nc3ccccc3)sc2c1 | -4.34 | – |
| Cc1c(C(=O)Nc2ccc3c4c(cccc24)CC3)cccc1[N+](=O)[O-] | -0.0061 | – |
| O=c1cc(CO)oc(CN2CCN(Cc3ccccc3)CC2)c1O | 5.35 | – |
| Cc1ccc(Cn2nnc3c(=O)[nH]c(C4CCN(S(=O)(=O)Cc5ccccc5)CC4)nc32)cc1 | 3.17 | – |
| CCN(CC)S(=O)(=O)c1ccc(Cl)c(NC(=O)COC(=O)c2c(C)noc2C)c1 | 0.267 | – |
| Cc1nc(N(C)C)c2sc(=S)n(C)c2n1 | 0.969 | – |
| C(=N\N(c1ccccc1)c1ccccc1)/c1ccccn1 | -1.74 | – |
| COc1ccc(CCN2CC(C#N)=C3c4cc(OC)c(OC)cc4CCN3C2)cc1OC | 1.78 | – |
| Cc1ccc(C(=O)NCCNS(=O)(=O)c2ccccc2)cc1 | 2.62 | – |
| Cc1ccc(NC(=O)Cn2nc(C)c3ccccc3c2=O)cc1F | 4.42 | – |
| Cc1ccc(/C=C/S(=O)(=O)N2CCC(C(=O)O)CC2)cc1 | 0.0087 | – |
| COc1ccc(/C=C2\SC(=S)N(NS(=O)(=O)c3ccc(C)cc3)C2=O)c(OC)c1 | -25.7 | – |
| O=C(Nc1ccncc1)c1ccc(S(=O)(=O)Nc2ccccc2)cc1 | – | 3.55 µM (active) |
| O/N=C/c1ccccc1OCc1ccccc1F | 0.904 | – |
| c1coc(CNC2CCCCCCC2)c1 | -5.83 | – |
| O=C(c1ccc([N+](=O)[O-])cc1)N(Cc1ccc(Cl)cc1)N1C(=O)CCCC1=O | 1.6 | – |
